Laboratory results published in article PMC5540273 (PLoS ONE, 2017).

How the values were obtained:
Conditions in all cases: concentration: 1 μM, replicates: in singlicate; n = 1
[1] = tested on: GRK1
[2] = tested on: T1, GRK2
T1 construct: gene ADRBK1

[3] = tested on: T2, GRK3
T2 construct: gene ADRBK2

[4] = tested on: GRK4
[5] = tested on: GRK7
[6] = tested on: GSK3A
[7] = tested on: GSK3B
[8] = tested on: T3, HASPIN
T3 construct: gene GSG2

[9] = tested on: HCK
[10] = tested on: HIPK1
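Further: KINOMEscan kinase panel screen.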

SMILES | %Inh [1] [%] | %Inh [2] [%] | %Inh [3] [%] | %Inh [4] [%] | %Inh [5] [%] | %Inh [6] [%] | %Inh [7] [%] | %Inh [8] [%] | %Inh [9] [%] | %Inh [10] [%]
CCc1nc(-c2cccc(C)c2)c(-c2ccnc(NC(=O)c3ccccc3)c2)s1 | 0 | 25 | 7 | 0 | 17 | 0 | 0 | 0 | 27 | 25
c1ccc(-c2ccc3c(-c4ccnc(Nc5ccc6c(c5)OCCO6)n4)cnn3n2)cc1 [GW818941] | 0 | 7 | 0 | 11 | 0 | 12 | 0 | 0 | 16 | 0
FC(F)(F)c1cc(Nc2nccc(-c3c(-c4ccc(Cl)cc4)nn4ncccc34)n2)ccc1Cl [GW829351] | 0 | 0 | 0 | 10 | 0 | 26 | 0 | 0 | 0 | 3
FC(F)(F)c1ccc(-c2nn3ncccc3c2-c2ccnc(Nc3cccc(C(F)(F)F)c3)n2)cc1 [GW828205] | 11 | 0 | 0 | 25 | 0 | 1 | 10 | 0 | 10 | 39
Clc1cc(Nc2ncnc3cc[nH]c23)ccc1OCc1ccccn1 | 15 | 0 | 9 | 25 | 14 | 6 | 7 | 0 | 41 | 28
C[C@H]1CC[C@@H](C(=O)Nc2ccccc2)CN1c1cc(-c2ccc3c(N)n[nH]c3c2)nc(N)n1 [GSK2283293] | 0 | 0 | 31 | 25 | 0 | 0 | 0 | 0 | 3 | 22
CC(C)(C)c1ccc(-n2cnc3c(N)ncnc32)cc1 [SKF-97263] | 3 | 0 | 0 | 24 | 0 | 31 | 4 | 64 | 13 | 19
O=C(Nc1ccccc1)Nc1ccc(Oc2ccc3nccn3n2)cc1 | 11 | 0 | 0 | 17 | 0 | 14 | 0 | 0 | 7 | 26
Fc1cccc(COc2ccc(Nc3ncnc4nn5ccccc5c34)cc2Cl)c1 [GW689066] | 0 | 0 | 30 | 0 | 0 | 0 | 0 | 63 | 0 | 0
O=C(Nc1ccccc1F)NC1CCN(c2ccnc(Nc3ccc(F)cc3)n2)C1 (centres unmarked) [GSK1379722] | 0 | 0 | 57 | 0 | 0 | 0 | 8 | 0 | 0 | 0
CNc1nccc(-c2c(-c3ccc(F)cc3)ncn2CCCN2CCOCC2)n1 [SB-222516] | 22 | 0 | 23 | 0 | 0 | 0 | 14 | 8 | 0 | 0
C[C@@H]1CCN(C(=O)CO)C[C@@H]1N(C)c1ncnc2[nH]ccc12 | 16 | 17 | 22 | 0 | 25 | 0 | 0 | 8 | 25 | 15
Nc1nccc2scc(-c3ccc4c(c3)CCN4C(=O)Cc3cc(F)ccc3F)c12 [GSK2587663] | 0 | 0 | 40 | 0 | 0 | 17 | 1 | 0 | 0 | 0
O=c1cc(N2CCOCC2)nc2n(Cc3cccc(Cl)c3)ccn12 [GSK2296823] | 15 | 0 | 12 | 47 | 0 | 28 | 7 | 0 | 0 | 12
Cn1cc(-c2ccc3c(c2)CCN3C(=O)Cc2cccc(C(F)(F)F)c2)c2c(N)ncnc21 [GSK2606414] | 5 | 4 | 0 | 100 | 0 | 0 | 0 | 0 | 0 | 0
Cn1ccc2ncnc(Oc3ccc(NC(=O)Nc4cccnc4)c(Cl)c3)c21 | 13 | 0 | 0 | 1 | 14 | 0 | 3 | 0 | 8 | 13
CNc1nccc(-c2c(-c3ccc(F)cc3)ncn2C2CCN(C)CC2)n1 [SB-222903] | 0 | 90 | 0 | 0 | 0 | 3 | 0 | 6 | 26 | 10
